Reference: PubChem BioAssay (NCI)
This is part of a sample that, as a whole, favours compounds with a hit. Of some 79,000 tested, about 15% had one in any assay. The source made the active and inactive calls. Cut-off read from the data, not from the text of the source: active = growth inhibition above about 70%; inactive = the rest.

Assay: NCI Yeast Anticancer Drug Screen. Data for the cln2 rad14 strain (AID 165);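 note: 0% = growth equal to vehicle treated cultures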
Details: S. cerevisiae cln2 rad14 strain, at 50.0 µM, active compounds read high
In short: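 Growth inhibition, relative to vehicle-treated controls, is the read-out. The test organism is a yeast strain with defined genetic alterations, cln2 rad14.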

SMILES	growth inhibition
Oc1ccc2ccccc2c1C=NCCS	-25.6% (inactive)
[N-]=[N+]=NC12CC3C4CC5CC3C(C1)C(C5)C4C2	10.2% (inactive)
O=C(Oc1ccc2ccccc2c1)c1ccccc1	21.9% (inactive)
CCOC(=O)CCC(C(=O)OCC)N1C(=O)c2ccccc2C1=O (stereo not drawn)	11.8% (inactive)
CCO/N=C(/N)c1ncn(Cc2ccccc2)c1NCC(OCC)OCC	22.2% (inactive)
Cc1cccc(F)c1C	6.1% (inactive)
CS/C(c1ccccc1)=[N+](\[O-])Cc1ccccc1	8.5% (inactive)
C=CC1(C)C(C)=C(C)C(C)=C1C	18% (inactive)
CC(=O)NC1c2ccccc2C(C)(C)C12CCC1(CC2)OCCO1 (stereo not drawn)	0.05% (inactive)
COc1ccc(/C=C2\N=C(SC)NC2=O)cc1	0.95% (inactive)
CC(C)c1ccc(OC(=N)c2ccccc2)cc1	-3.95% (inactive)
CCCCCCCCCCCCCCCCCC1(c2ccccc2)NC(=O)NC1=O (stereo not drawn)	12.9% (inactive)
Cc1ccc(N(C)C)cc1	-18.4% (inactive)
CC(=O)Nc1ncc2ccccc2c1-c1ccc(NC(=O)CCCl)cc1	-1.3% (inactive)
O=S(CC(O)(c1ccccc1)c1ccccc1)c1ccccc1 (stereo not drawn)	36.2% (inactive)
CCCC(=O)OC1C=C2N3C(=O)C4CC56C(=CC(OC(C)=O)C7OC75)N4C(=O)C3CC26C2OC12 (stereo not drawn)	78.8% (active)
CC1(C)CCCC2(C)[C@@H]1CC[C@]13C[C@](C)(CC[C@@H]21)[C@@H]3CO (stereo partly drawn)	-3.35% (inactive)
CCc1nc(-c2ccccc2)nc2c1nc(-c1ccc(C)cc1)n2Nc1ccccc1	-0.25% (inactive)
CN(C)CCCNc1ccc([N+](=O)[O-])c2nc3ccccc3c(N)c12	-0.5% (inactive)

SMILES	growth inhibition
CCCc1cc(C)cc(N=Cc2ccccc2)c1O	97.8% (active)
CC1(N)CCC(C(C)(C)N)CC1 (stereo not drawn)	-30.3% (inactive)
Cc1cc2c(cc1C)C(=O)c1ccccc1C2=O	-6.7% (inactive)
O=C1c2ccccc2CC12Cc1ccc3c(c1C2=O)CCCC3 (stereo not drawn)	-30.2% (inactive)
CC1(C(=O)Sc2ccccc2)OC1(C)c1ccccc1 (stereo not drawn)	-28.1% (inactive)
C=Cc1ccccc1N=NC(C(=O)OC)=P(c1ccccc1)(c1ccccc1)c1ccccc1	-6.75% (inactive)
COC1c2ccccc2CC1(C)C (stereo not drawn)	-52.4% (inactive)
Cc1ccc2ccc(-c3cc4ccccc4s3)nc2c1	-81.8% (inactive)
Cc1ccc(C(=O)N/N=C/c2c(O)ccc3ccccc23)cc1	-24.9% (inactive)
Cc1cccc(NC(=O)Nc2ccccc2)n1	-71.5% (inactive)
Nc1nc2c(C(=O)c3ccco3)nnn2c2cccc(Cl)c12	11.2% (inactive)
CC(=O)[CH-]C(=O)c1ccccc1.CC(=O)[CH-]C(=O)c1ccccc1.CC[C@H](/C=C/C(C)[C@H]1CCC2[C@@H]3CC=C4C[C@@H]([O-])CC[C@]4(C)C3CC[C@@]21C)C(C)C.CC[O-].[Ti+4] (stereo partly drawn)	-2.3% (inactive)
CC(=O)OCC1OC(N2C(=O)C(=O)c3cc(C)ccc32)C(OC(C)=O)C(OC(C)=O)C1OC(C)=O (stereo not drawn)	1.7% (inactive)
C#Cc1cccc(N=Cc2cc(Br)cc(OC)c2O)c1	4.8% (inactive)
CCn1c2ccccc2c2ccc(N=Cc3ccc4ccccc4c3)cc21	-14% (inactive)
Cc1cccc(C)c1NN	-12.7% (inactive)
Cc1ccc2c(c1)C(=Nc1ccc(Cl)cc1)C(=O)N2	-0.55% (inactive)
O=C(Nc1ccccc1)Oc1ccccc1C1CCCCC1	16.8% (inactive)
NC(CS(=O)Cc1ccccc1)C(=O)O (stereo not drawn)	-29.6% (inactive)

Assay: NCI Yeast Anticancer Drug Screen. Data for the bub3 strain (AID 167)
Details: S. cerevisiae bub3 mutant strain, at 50.0 µM, active compounds read high
In short: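 Yeast carrying a defined mutation is treated with each compound, and growth is compared with that of vehicle-exposed cells to give inhibition.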

SMILES	growth inhibition
COC1C2C[C@@H](O)CCC2C(C(=O)OCCl)C[C@H]1O (stereo partly drawn)	-10.6% (inactive)
Oc1ccc2ccccc2c1C=NCCS	-3.4% (inactive)
[N-]=[N+]=NC12CC3C4CC5CC3C(C1)C(C5)C4C2	-6.15% (inactive)
O=C(Oc1ccc2ccccc2c1)c1ccccc1	2.7% (inactive)
CCOC(=O)CCC(C(=O)OCC)N1C(=O)c2ccccc2C1=O (stereo not drawn)	23.8% (inactive)
CCO/N=C(/N)c1ncn(Cc2ccccc2)c1NCC(OCC)OCC	-1% (inactive)
Cc1cccc(F)c1C	3.2% (inactive)
CS/C(c1ccccc1)=[N+](\[O-])Cc1ccccc1	-0.75% (inactive)
C=CC1(C)C(C)=C(C)C(C)=C1C	-2% (inactive)
CC(=O)NC1c2ccccc2C(C)(C)C12CCC1(CC2)OCCO1 (stereo not drawn)	-3.8% (inactive)
COc1ccc(/C=C2\N=C(SC)NC2=O)cc1	2% (inactive)
CC(C)c1ccc(OC(=N)c2ccccc2)cc1	7.85% (inactive)
CCCCCCCCCCCCCCCCCC1(c2ccccc2)NC(=O)NC1=O (stereo not drawn)	5.8% (inactive)
Cc1ccc(N(C)C)cc1	-0.45% (inactive)
CC(=O)Nc1ncc2ccccc2c1-c1ccc(NC(=O)CCCl)cc1	3.6% (inactive)
CC(=O)Nc1ccc(N(C)C)c(C)c1	12.9% (inactive)
O=S(CC(O)(c1ccccc1)c1ccccc1)c1ccccc1 (stereo not drawn)	30.9% (inactive)
CCCC(=O)OC1C=C2N3C(=O)C4CC56C(=CC(OC(C)=O)C7OC75)N4C(=O)C3CC26C2OC12 (stereo not drawn)	76.3% (active)
CC1(C)CCCC2(C)[C@@H]1CC[C@]13C[C@](C)(CC[C@@H]21)[C@@H]3CO (stereo partly drawn)	-32.1% (inactive)
CCc1nc(-c2ccccc2)nc2c1nc(-c1ccc(C)cc1)n2Nc1ccccc1	-4.45% (inactive)

SMILES	growth inhibition
CN(C)CCCNc1ccc([N+](=O)[O-])c2nc3ccccc3c(N)c12	-11.4% (inactive)
CCCc1cc(C)cc(N=Cc2ccccc2)c1O	97% (active)
CC1(N)CCC(C(C)(C)N)CC1 (stereo not drawn)	2.35% (inactive)
Cc1cc2c(cc1C)C(=O)c1ccccc1C2=O	-30.7% (inactive)
O=C1c2ccccc2CC12Cc1ccc3c(c1C2=O)CCCC3 (stereo not drawn)	-3.55% (inactive)
CC1(C(=O)Sc2ccccc2)OC1(C)c1ccccc1 (stereo not drawn)	14.8% (inactive)
C=Cc1ccccc1N=NC(C(=O)OC)=P(c1ccccc1)(c1ccccc1)c1ccccc1	-4.05% (inactive)
COC1c2ccccc2CC1(C)C (stereo not drawn)	10.3% (inactive)
Cc1ccc2ccc(-c3cc4ccccc4s3)nc2c1	-9.5% (inactive)
Cc1ccc(C(=O)N/N=C/c2c(O)ccc3ccccc23)cc1	38.5% (inactive)
Cc1cccc(NC(=O)Nc2ccccc2)n1	-18.9% (inactive)
Nc1nc2c(C(=O)c3ccco3)nnn2c2cccc(Cl)c12	8.95% (inactive)
CC(=O)[CH-]C(=O)c1ccccc1.CC(=O)[CH-]C(=O)c1ccccc1.CC[C@H](/C=C/C(C)[C@H]1CCC2[C@@H]3CC=C4C[C@@H]([O-])CC[C@]4(C)C3CC[C@@]21C)C(C)C.CC[O-].[Ti+4] (stereo partly drawn)	5.3% (inactive)
CC(=O)OCC1OC(N2C(=O)C(=O)c3cc(C)ccc32)C(OC(C)=O)C(OC(C)=O)C1OC(C)=O (stereo not drawn)	41% (inactive)
C#Cc1cccc(N=Cc2cc(Br)cc(OC)c2O)c1	5% (inactive)
CCn1c2ccccc2c2ccc(N=Cc3ccc4ccccc4c3)cc21	14.3% (inactive)
Cc1cccc(C)c1NN	-11.5% (inactive)
Cc1ccc2c(c1)C(=Nc1ccc(Cl)cc1)C(=O)N2	18.9% (inactive)
O=C(Nc1ccccc1)Oc1ccccc1C1CCCCC1	-18.9% (inactive)
NC(CS(=O)Cc1ccccc1)C(=O)O (stereo not drawn)	-2.8% (inactive)
